In PubChem BioAssay (NCI):
This is part of a sample that, as a whole, favours compounds with a hit. Of some 79,000 tested, about 15% had one in any assay. Calls of active or inactive are those of the source. No stated cut-off is given here; in the data, active means growth inhibition above about 70%; inactive means the rest.

Tests used:
[1] = NCI Yeast Anticancer Drug Screen. Data for the wt1 strain (AID 149);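 further: 0% = growth of vehicle-treated wt1 cultures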; details: S. cerevisiae wt1 strain (SPY 50644) growth inhibition, hits give high values
Method in brief: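 Compounds are added to wt1 yeast cultures. Growth is then measured. Inhibition is expressed relative to vehicle-treated controls.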

[2] = NCI Yeast Anticancer Drug Screen. Data for the rad50EPP+ strain (AID 151);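 further: 0% = growth of vehicle-treated control cultures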; details: S. cerevisiae rad50 mutant strain, hits give high values
Method in brief: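 Vehicle-normalised growth inhibition; rad50EPP+ yeast strain, altered in DNA damage repair, compound-treated.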

[3] = NCI Yeast Anticancer Drug Screen. Data for the mgt1 strain (AID 153); details: S. cerevisiae mgt1 mutant growth inhibition, hits give high values
Method in brief: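 Vehicle-normalized growth inhibition is determined in mgt1 yeast, a strain selected for a defined alteration in DNA repair or cell cycle control.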

[4] = NCI Yeast Anticancer Drug Screen. Data for the rad50 strain (AID 155);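 further: 0% = growth of vehicle-only cultures of the same strain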; details: S. cerevisiae rad50 strain growth inhibition, hits give high values
Method in brief: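 Inhibition values express reduced yeast growth in compound-treated cultures relative to vehicle-treated controls.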

[5] = NCI Yeast Anticancer Drug Screen. Data for the mec2-1 strain (AID 157); details: S. cerevisiae mec2-1 strain, hits give high values
Method in brief: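 Mutant yeast (mec2-1) grown with compound; growth inhibition relative to vehicle control reported.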

[6] = NCI Yeast Anticancer Drug Screen. Data for the rad14 strain (AID 159);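 further: 0% = growth of vehicle-treated control cultures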; details: S. cerevisiae rad14 strain growth inhibition, hits give high values
Method in brief: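 A mutant yeast strain defective in DNA damage repair is treated with compound; inhibition of its growth is scored against untreated, vehicle-exposed cultures.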

[7] = NCI Yeast Anticancer Drug Screen. Data for the sgs1 mgt1 strain (AID 161);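 further: 0% = growth of cultures given vehicle only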; details: S. cerevisiae sgs1 mgt1 strain, hits give high values
Method in brief: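 This yeast growth screen uses a strain with defined DNA-repair lesions; compound-treated growth is compared with vehicle-treated growth.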

[8] = NCI Yeast Anticancer Drug Screen. Data for the CLN2oe strain (AID 163);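 further: 0% = growth of vehicle-only control cultures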; details: S. cerevisiae CLN2oe strain, hits give high values
Method in brief: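 Compounds are applied to yeast harbouring a defined cell-cycle control change; reduced growth compared with vehicle-treated controls gives the value.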

[9] = NCI Yeast Anticancer Drug Screen. Data for the cln2 rad14 strain (AID 165);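 further: 0% = growth equal to vehicle treated cultures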; details: S. cerevisiae cln2 rad14 strain, hits give high values
Method in brief: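 Readout is yeast growth inhibition versus vehicle-treated controls, using a strain with cln2 and rad14 alterations exposed to compound.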

[10] = NCI Yeast Anticancer Drug Screen. Data for the bub3 strain (AID 167); details: S. cerevisiae bub3 mutant strain, hits give high values
Method in brief: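 Steps: expose the mutant yeast strain to compound; grow alongside vehicle-treated cultures; measure growth; express inhibition against the vehicle cultures.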

[11] = NCI Yeast Anticancer Drug Screen. Data for the wt2 strain (AID 169);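 further: 0% = growth of vehicle-treated yeast cultures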; details: S. cerevisiae wt2 strain growth inhibition, hits give high values
Method in brief: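 Against vehicle-treated controls, the growth of yeast exposed to each compound was compared, and the inhibition was recorded.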

[12] = NCI Yeast Anticancer Drug Screen. Data for the sgs1 strain (AID 173);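 further: 0% = growth of vehicle-only control cultures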; details: S. cerevisiae sgs1 mutant, hits give high values
Method in brief: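 Each compound was added to cultures of the altered yeast strain. Growth was recorded, and inhibition was derived by comparison with vehicle controls.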

[13] = NCI Yeast Anticancer Drug Screen. Data for the mlh1 rad18 strain (AID 175); details: S. cerevisiae mlh1 rad18 strain growth inhibition, hits give high values
Method in brief: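 Genetically defined yeast (DNA repair-deficient) exposed to compounds; growth inhibition determined relative to vehicle.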

[14] = NCI Yeast Anticancer Drug Screen. Data for the rad18 strain (AID 177); details: S. cerevisiae rad18 mutant growth inhibition, hits give high values
Method in brief: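 Vehicle-treated cultures served as the baseline for scoring compound-induced growth inhibition in DNA-repair-mutant yeast.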

[15] = NCI Yeast Anticancer Drug Screen. Data for the mlh1 strain (AID 171);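 further: 0% = growth of vehicle-treated control cultures of the same strain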; details: S. cerevisiae mlh1 strain growth inhibition, hits give high values
Method in brief: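 Measured: yeast growth. Reference: vehicle-treated controls. Organism: strain with a defined alteration affecting DNA damage repair or cell cycle control, treated with compound.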

[16] = NCI Yeast Anticancer Drug Screen. Data for the rad52 strain (AID 147);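 further: 0% = growth of vehicle-treated control cultures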; details: S. cerevisiae rad52 mutant growth inhibition, hits give high values
Method in brief: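 The repair-mutant yeast strain was incubated with compounds, then growth was read and inhibition derived relative to vehicle.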

[17] = at 5.0 µM (retest, dose inferred, filed as 0.5)
[18] = at 50.0 µM (retest, dose inferred, filed as 5.0)

Measured: growth inhibition

CC[n+]1ccc2c(C)c3[nH]c4ccc(O)cc4c3c(C)c2c1
active: [2]; at 33.0 µM 85% | [2]; at 100.0 µM 90% | [4]; at 33.0 µM 86% | [4]; [18] 92% | [4]; at 50.0 µM 81.5% | [4]; at 100.0 µM 90%
inactive: [1]; at 1.2 µM -13% | [1]; at 3.7 µM 7% | [1]; at 11.0 µM 3% | [1]; at 33.0 µM 9% | [1]; at 100.0 µM 14% | [2]; at 1.2 µM 16% | [2]; at 3.7 µM 34% | [2]; at 11.0 µM 64% | [3]; at 1.2 µM -36% | [3]; at 3.7 µM -14% | [3]; at 11.0 µM -16% | [3]; at 33.0 µM -5% | [3]; at 100.0 µM 14% | [4]; at 1.2 µM -24% | [4]; at 3.7 µM 16% | [4]; [17] 58% | [4]; at 11.0 µM 65% | [5]; at 1.2 µM -15% | [5]; at 3.7 µM -1% | [5]; [17] 1% | [5]; at 11.0 µM 0% | [5]; at 33.0 µM 6% | [5]; [18] 16% | [5]; at 50.0 µM 59.5% | [5]; at 100.0 µM 24% | [6]; at 1.2 µM -22% | [6]; at 3.7 µM -10% | [6]; at 11.0 µM -23% | [6]; at 33.0 µM -20% | [6]; at 100.0 µM -10% | [7]; [17] 4% | [7]; [18] 31% | [7]; at 50.0 µM 9.25% | [8]; at 1.2 µM 5% | [8]; at 3.7 µM 17% | [8]; at 11.0 µM 36% | [8]; at 33.0 µM 26% | [8]; at 100.0 µM 41% | [9]; [17] 5% | [9]; [18] 23% | [9]; at 50.0 µM 9.35% | [10]; at 1.2 µM -19% | [10]; at 3.7 µM -16% | [10]; [17] -8% | [10]; at 11.0 µM -16% | [10]; at 33.0 µM 3% | [10]; [18] 28% | [10]; at 50.0 µM 5.2% | [10]; at 100.0 µM 15% | [11]; at 1.2 µM -5% | [11]; at 3.7 µM -6% | [11]; at 11.0 µM -3% | [11]; at 33.0 µM -1% | [11]; at 100.0 µM 13% | [12]; at 1.2 µM 9% | [12]; at 3.7 µM 38% | [12]; at 11.0 µM 43% | [12]; at 33.0 µM 0% | [12]; at 100.0 µM 46% | [13]; [17] 5% | [13]; [18] 30% | [13]; at 50.0 µM 65% | [14]; at 1.2 µM -23% | [14]; at 3.7 µM 2% | [14]; at 11.0 µM 23% | [14]; at 33.0 µM -6% | [14]; at 100.0 µM 6%

CN=C(N)N/N=C/c1ccc2c(c1)Cc1ccccc1-2
active: [3]; at 100.0 µM 92% | [4]; at 50.0 µM 72.8% | [4]; at 100.0 µM 92% | [5]; [18] 92% | [6]; at 100.0 µM 88% | [7]; [18] 83% | [8]; at 100.0 µM 80% | [10]; [18] 100% | [10]; at 100.0 µM 73% | [11]; at 100.0 µM 98% | [15]; at 100.0 µM 91% | [12]; at 100.0 µM 93% | [13]; [18] 85% | [13]; at 50.0 µM 81.2% | [14]; at 100.0 µM 90%
inactive: [1]; at 1.2 µM 0% | [1]; at 3.7 µM 17% | [1]; at 11.0 µM 4% | [1]; at 33.0 µM 8% | [1]; at 100.0 µM 44% | [3]; at 1.2 µM -11% | [3]; at 3.7 µM -2% | [3]; at 11.0 µM 1% | [3]; at 33.0 µM 14% | [4]; at 1.2 µM -7% | [4]; at 3.7 µM -9% | [4]; [17] 10% | [4]; at 11.0 µM -12% | [4]; at 33.0 µM -2% | [4]; [18] 64% | [5]; at 1.2 µM 9% | [5]; at 3.7 µM -4% | [5]; [17] 6% | [5]; at 11.0 µM -5% | [5]; at 33.0 µM -13% | [5]; at 50.0 µM 23.1% | [5]; at 100.0 µM 60% | [6]; at 1.2 µM -1% | [6]; at 3.7 µM -14% | [6]; at 11.0 µM -21% | [6]; at 33.0 µM -16% | [7]; [17] 24% | [7]; at 50.0 µM 30.2% | [8]; at 1.2 µM -90% | [8]; at 3.7 µM -34% | [8]; at 11.0 µM -16% | [8]; at 33.0 µM -5% | [9]; [17] -5% | [9]; [18] 27% | [9]; at 50.0 µM 19.8% | [10]; at 1.2 µM -15% | [10]; at 3.7 µM -4% | [10]; [17] 30% | [10]; at 11.0 µM -8% | [10]; at 33.0 µM 3% | [10]; at 50.0 µM 22.4% | [11]; at 1.2 µM -44% | [11]; at 3.7 µM -17% | [11]; at 11.0 µM -15% | [11]; at 33.0 µM 34% | [15]; at 1.2 µM -24% | [15]; at 3.7 µM -18% | [15]; at 11.0 µM -17% | [15]; at 33.0 µM -10% | [12]; at 1.2 µM 12% | [12]; at 3.7 µM 35% | [12]; at 11.0 µM 50% | [12]; at 33.0 µM 58% | [13]; [17] 42% | [14]; at 1.2 µM -5% | [14]; at 3.7 µM -15% | [14]; at 11.0 µM -12% | [14]; at 33.0 µM 1%

CC(C(=O)N1C(=O)N(C(=O)[C@H](C)C(O)c2ccccc2)[C@H](c2ccccc2)[C@H]1c1ccccc1)[C@@H](O)c1ccccc1 (stereo partly specified)
inactive: [16]; at 1.2 µM -1% | [16]; at 3.7 µM -2% | [16]; at 11.0 µM 11% | [16]; at 33.0 µM 37% | [16]; at 100.0 µM 62% | [2]; at 1.2 µM -4% | [2]; at 3.7 µM -4% | [2]; at 11.0 µM -1% | [2]; at 33.0 µM -3% | [2]; at 100.0 µM -11% | [3]; at 1.2 µM -6% | [3]; at 3.7 µM -9% | [3]; at 11.0 µM 4% | [3]; at 33.0 µM 25% | [3]; at 100.0 µM 59% | [4]; at 1.2 µM -7% | [4]; at 3.7 µM -15% | [4]; [17] -5% | [4]; at 11.0 µM -9% | [4]; at 33.0 µM 41% | [4]; [18] 39% | [4]; at 100.0 µM 56% | [5]; at 1.2 µM -5% | [5]; at 3.7 µM -1% | [5]; [17] -14% | [5]; at 11.0 µM 8% | [5]; at 33.0 µM 33% | [5]; [18] 51%
active: [4]; at 50.0 µM 80.1% | [5]; at 50.0 µM 73.2%
